Experimental data: PubChem BioAssay (Tox21)
Results filed as inconclusive are left out. Calls of active or inactive are those of the source. Unless noted, calls follow the shape of the full dose curve.

Key:
[1] = qHTS assay to identify small molecule agonists of the sonic hedgehog signaling (Shh) pathway (AID 1259368); also: series mostly up to about 92 µM; nearly all actives have a fitted effect of over 15% in size
How it was run: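 NIH/3T3-derived 3T3Gli1-Luc cells carrying a stably integrated Gli1 response element–firefly luciferase reporter were plated, left 4 hr at 37 C, then given compounds in DMSO for 24 hr. Luminescence was read 30 min after adding luciferase reagent.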

[2] = qHTS assay to identify small molecule agonists of the androgen receptor (AR) signaling pathway in the presence of an antagonist - cell viability counter screen (AID 1259379; active = well fitted curve in the direction sought with a large enough effect in the repeat runs; an effect the other way counts as inactive or inconclusive; also: series mostly up to about 92 µM; nearly all actives have a fitted effect of over 25% in size)
How it was run: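 MDA-kb2 human breast carcinoma cells (stable MMTV-luciferase, AR/GR responsive) were seeded 3,000 cells/well, pre-incubated 5 hr at 37C without CO2, then given 3.0uM nilutamide and compounds at 15 concentrations for 16 hr. Viability was read by CellTiter-Fluor fluorescence.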

[3] = qHTS assay to identify small molecule agonists of the estrogen receptor beta (ER-beta) signaling pathway - cell viability counter screen (AID 1259380; active = well fitted curve in the direction sought with a large enough effect in the repeat runs; an effect the other way counts as inactive or inconclusive; also: nearly all actives have a fitted effect of over 30% in size)
How it was run: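 ER-beta-UAS-bla HEK293T cells in medium with 2% charcoal-stripped FBS were preincubated 6 hr at 37C, dosed with compound in DMSO for 16 hr, then after the bla read, CellTiter-Glo was added for 30 min at room temperature; luminescence recorded.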

[4] = target: Androgen receptor (Homo sapiens) (UniProt P10275); assay: qHTS assay to identify small molecule agonists of the androgen receptor (AR) signaling pathway in the presence of an antagonist (AID 1259381); also: nearly all actives have a fitted effect of over 15% in size
How it was run: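 MDA-kb2 human breast carcinoma cells carrying an MMTV-luciferase reporter (AR- and GR-responsive) were treated with compounds at 15 concentrations plus 3.0uM final nilutamide for 16hr at 37C without CO2; luminescence was read after ONE-Glo addition.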

[5] = qHTS assay to identify small molecule antagonists of the estrogen receptor beta (ER-beta) signaling pathway - cell viability counter screen (AID 1259382; active = well fitted curve in the direction sought with a large enough effect in the repeat runs; an effect the other way counts as inactive or inconclusive;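 also: HEK293T cells carrying ER-beta-UAS-bla reporter stimulated with estradiol; series mostly up to about 92 µM; nearly all actives have a fitted effect of over 55% in size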)
How it was run: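 ER-beta-UAS-bla HEK293T cells (2,000/well, 2% charcoal-stripped FBS) were pre-incubated 6 hr at 37C, then given compound plus 1nM final 17-beta-estradiol for 16 hr. Viability was read in the same wells by CellTiter-Glo luminescence after 30 min at room temperature.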

[6] = target: Estrogen receptor (Homo sapiens) (UniProt P03372); assay: qHTS assay to identify small molecule agonists of the estrogen receptor alpha (ER-alpha) signaling pathway in the presence of an antagonist (AID 1259383); also: top concentration of the series differs between compounds; nearly all actives have a fitted effect of over 15% in size
How it was run: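 VM7Luc4E2 cells (endogenous full-length ER-alpha, 4×ERE-luciferase) were precultured 5 days in phenol red-free medium with 10% charcoal-stripped FBS, given 10.0nM ICI-182,780 (final), then treated with compounds at 15 concentrations for 22hr at 37C; luminescence read with ONE-Glo.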

[7] = qHTS assay to identify small molecule agonists or antagonists of the thyroid stimulating hormone receptor (TSHR) signaling pathway - wild type cell line counter screen (AID 1259384)
How it was run: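 Counter screen in untransfected Hek293: compounds (15-point titration, triplicate) plus phosphodiesterase inhibitor Ro20-1724 added after 18 h plating; 30 min RT. Intracellular cAMP via competitive d2/cryptate immunoassay, 1 h incubation.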

[8] = qHTS assay to identify small molecule antagonists of the sonic hedgehog signaling (Shh) pathway (AID 1259369); also: nearly all actives have a fitted effect of over 45% in size
How it was run: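 NIH/3T3-derived 3T3Gli1-Luc cells with stably integrated Gli1-Luc reporter were preincubated 4hr at 37 C, then given compounds in DMSO plus Shh conditioned medium and incubated 24hr. Firefly luciferase luminescence read after 30min reagent at room temperature.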

[9] = target: Estrogen receptor beta (Homo sapiens) (UniProt Q92731); assay: qHTS assay to identify small molecule agonists of the estrogen receptor beta (ER-beta) signaling pathway (AID 1259377; active = well fitted activation curve with a large enough effect in the signal ratio in the repeat runs, not every such curve was filed as active; the % refers to the signal ratio)
How it was run: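 Ratiometric beta-lactamase FRET read-out came after 2 h substrate loading at room temperature. It followed 16 h compound treatment at 37C of GripTite HEK293T cells carrying a UAS-bla reporter, plated in 2% charcoal-stripped FBS medium.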

[10] = target: Estrogen receptor beta (Homo sapiens) (UniProt Q92731); assay: qHTS assay to identify small molecule antagonists of the estrogen receptor beta (ER-beta) signaling pathway (AID 1259378; active = well fitted inhibition curve with a large enough effect in the signal ratio in the repeat runs, not every such curve was filed as active; the % refers to the signal ratio)
How it was run: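 Antagonist mode: compounds added to beta-lactamase reporter HEK293T ER-beta-UAS cells stimulated with E2 (1nM final), 16 hr at 37C. LiveBLAzer B/G FRET substrate, 2 hours room temperature, fluorescence read-out.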
% is scaled to controls: 0 for no effect and ±100 for the full control effect.

Sequence of Androgen receptor (Homo sapiens) (P10275 whole entry, looked up): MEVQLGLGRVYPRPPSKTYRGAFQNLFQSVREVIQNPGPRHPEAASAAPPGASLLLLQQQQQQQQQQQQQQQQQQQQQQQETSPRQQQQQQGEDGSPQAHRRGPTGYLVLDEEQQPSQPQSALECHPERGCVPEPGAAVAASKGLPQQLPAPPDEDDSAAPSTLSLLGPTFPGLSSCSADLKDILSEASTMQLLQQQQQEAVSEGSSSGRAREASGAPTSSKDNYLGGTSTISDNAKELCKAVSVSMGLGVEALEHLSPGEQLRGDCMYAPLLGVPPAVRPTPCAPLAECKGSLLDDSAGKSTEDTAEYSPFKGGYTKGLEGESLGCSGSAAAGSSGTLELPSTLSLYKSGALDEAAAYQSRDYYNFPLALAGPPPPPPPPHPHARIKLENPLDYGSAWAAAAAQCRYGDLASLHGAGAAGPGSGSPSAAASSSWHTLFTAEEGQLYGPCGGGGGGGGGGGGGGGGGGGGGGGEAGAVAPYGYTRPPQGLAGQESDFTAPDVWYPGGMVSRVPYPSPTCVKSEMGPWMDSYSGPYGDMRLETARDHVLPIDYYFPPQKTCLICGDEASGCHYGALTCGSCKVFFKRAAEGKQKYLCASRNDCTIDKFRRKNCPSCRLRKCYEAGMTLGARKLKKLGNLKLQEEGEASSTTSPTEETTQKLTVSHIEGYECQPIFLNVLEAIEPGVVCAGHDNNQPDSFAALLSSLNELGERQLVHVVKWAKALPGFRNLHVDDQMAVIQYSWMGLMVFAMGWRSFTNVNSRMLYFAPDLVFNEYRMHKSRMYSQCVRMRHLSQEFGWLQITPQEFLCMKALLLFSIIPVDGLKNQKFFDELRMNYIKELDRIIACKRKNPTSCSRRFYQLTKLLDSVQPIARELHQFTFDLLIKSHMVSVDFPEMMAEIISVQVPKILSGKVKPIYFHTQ
Sequence of Estrogen receptor beta (Homo sapiens) (Q92731 whole entry, looked up): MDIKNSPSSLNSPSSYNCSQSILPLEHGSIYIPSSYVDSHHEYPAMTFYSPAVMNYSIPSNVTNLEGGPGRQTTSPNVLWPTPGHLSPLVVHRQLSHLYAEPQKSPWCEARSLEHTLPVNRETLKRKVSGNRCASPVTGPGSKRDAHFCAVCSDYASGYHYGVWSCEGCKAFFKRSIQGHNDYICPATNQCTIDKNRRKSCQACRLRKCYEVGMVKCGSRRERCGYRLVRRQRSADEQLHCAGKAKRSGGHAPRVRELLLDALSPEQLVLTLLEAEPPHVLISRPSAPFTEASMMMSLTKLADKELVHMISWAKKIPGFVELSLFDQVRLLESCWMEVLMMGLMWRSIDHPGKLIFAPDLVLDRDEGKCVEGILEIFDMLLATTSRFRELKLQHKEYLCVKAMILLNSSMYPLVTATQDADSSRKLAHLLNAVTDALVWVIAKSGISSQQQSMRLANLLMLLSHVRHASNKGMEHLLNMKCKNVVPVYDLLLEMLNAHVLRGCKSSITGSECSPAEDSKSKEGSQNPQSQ
Sequence of Estrogen receptor (Homo sapiens) (P03372 whole entry, looked up): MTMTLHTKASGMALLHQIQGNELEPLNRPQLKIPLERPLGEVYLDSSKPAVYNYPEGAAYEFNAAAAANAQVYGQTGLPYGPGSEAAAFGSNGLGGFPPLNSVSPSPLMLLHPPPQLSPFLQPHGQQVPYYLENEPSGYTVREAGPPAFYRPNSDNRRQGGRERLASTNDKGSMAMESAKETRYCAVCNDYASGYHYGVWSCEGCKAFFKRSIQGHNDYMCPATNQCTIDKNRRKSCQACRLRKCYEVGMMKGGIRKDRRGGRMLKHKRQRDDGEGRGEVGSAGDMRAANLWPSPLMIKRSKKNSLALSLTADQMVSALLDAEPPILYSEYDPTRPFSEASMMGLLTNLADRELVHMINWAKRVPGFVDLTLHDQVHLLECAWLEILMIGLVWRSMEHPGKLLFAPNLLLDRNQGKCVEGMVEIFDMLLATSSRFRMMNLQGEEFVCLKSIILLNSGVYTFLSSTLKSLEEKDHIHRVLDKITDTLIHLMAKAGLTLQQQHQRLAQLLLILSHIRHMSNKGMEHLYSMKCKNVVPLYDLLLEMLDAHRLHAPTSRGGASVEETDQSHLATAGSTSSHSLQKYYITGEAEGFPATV

CC1(C)C(O)C(C)(C)C1O (centres undefined)
inactive: outcome [1] | Potency [2] | Potency [3] | Potency [4] | Potency [5] | Potency [6] | outcome [7]

CCn1nc(C(=O)O)c(=O)c2cc3c(cc21)OCO3
inactive: Potency [8] | outcome [9] | outcome [10] | Potency [2] | Potency [3] | Potency [4] | Potency [5] | Potency [6] | outcome [7]

CCOC(=O)CCC(C)=O
inactive: outcome [1] | outcome [10] | Potency [2] | Potency [3] | Potency [5] | Potency [6]

O=S(O)CO
inactive: outcome [1] | outcome [10] | Potency [3] | Potency [4] | Potency [5] | Potency [6] | outcome [7]

CN(C)CCCNCCCN(C)C
inactive: outcome [1] | Potency [3] | Potency [5] | Potency [6] | outcome [7]

CC(C)(O)C#CC(C)(C)O
inactive: outcome [1] | Potency [5] | Potency [6] | outcome [7]

NCCCNCCSP(=O)(O)O
inactive: activity change, negative = inhibition [8] 21.5% [at 8.39 µM] | activation [9] -1.24% [at 8.39 µM] | activity, negative = inhibition [10] 13.1% [at 8.39 µM] | activity change, negative = cytotoxicity [2] 9.45% [at 8.39 µM] | activity change, negative = cytotoxicity [3] 0.895% [at 8.39 µM] | activity change, negative = cytotoxicity [5] 1.8% [at 8.39 µM] | activation [6] -0.349% [at 8.39 µM] | cAMP activity change [7] -0.261% [at 8.39 µM]

NCCc1cnc[nH]1
inactive: outcome [1] | outcome [9] | outcome [10] | Potency [5] | outcome [7]

CCCC(=O)O[C@]1(C(=O)CO)CC[C@H]2[C@@H]3CCC4=CC(=O)CC[C@]4(C)[C@H]3[C@@H](O)C[C@@]21C
inactive: outcome [1] | Potency [2] | Potency [5] | outcome [7]

O=C(O)c1ccccc1OP(=O)(O)O
inactive: outcome [1] | outcome [9] | outcome [10] | Potency [5] | Potency [6] | outcome [7]

C=C(C)C(=O)OCCCCCCCC(C)C
inactive: outcome [9] | outcome [10] | Potency [2] | Potency [4] | Potency [5] | Potency [6] | outcome [7]

OC[C@]1(O)OC[C@@H](O)[C@H](O)[C@@H]1O
inactive: Potency [8] | Potency [2] | Potency [3] | Potency [5] | outcome [7]

CC1(C)CO[C@@H](CC(=O)O)CN1
inactive: outcome [9] | outcome [10] | Potency [2] | Potency [3] | Potency [5] | Potency [6] | outcome [7]

N=C(N)c1ccccc1
inactive: Potency [8] | outcome [9] | outcome [10] | Potency [3] | Potency [5] | outcome [7]

CC/C=C\CC/C=C/CO
inactive: Potency [2] | Potency [3] | Potency [5]

CCCN(CCC)CCc1cccc2c1CC(=O)N2
inactive: Potency [8] | outcome [9] | outcome [10] | Potency [2] | Potency [3] | Potency [5] | outcome [7]

CCC(C)S (centres undefined)
inactive: activity change, negative = inhibition [8] 17.6% [at 3.27 µM] | activation [9] 0.578% [at 3.32 µM] | activity, negative = inhibition [10] 9.7% [at 3.27 µM] | activity change, negative = cytotoxicity [2] -0.314% [at 3.27 µM] | activity change, negative = cytotoxicity [3] 4.81% [at 3.32 µM] | activity change, negative = cytotoxicity [5] 6.44% [at 3.27 µM] | cAMP activity change [7] 0.879% [at 3.27 µM]

CC1=CC(C)C(C=O)CC1 (centres undefined)
inactive: outcome [9] | outcome [10] | Potency [2] | Potency [3] | Potency [5] | Potency [6] | outcome [7]

NC(CSCC(=O)O)C(=O)O (centres undefined)
inactive: outcome [9] | outcome [10] | Potency [2] | Potency [5] | Potency [6]

CN1CCC(=C2c3ccccc3CC(=O)c3sccc32)CC1
inactive: Potency [8] | outcome [10] | Potency [2] | Potency [5] | Potency [6] | outcome [7]

CO[Si](CCCOCC1CO1)(OC)OC (centres undefined)
inactive: Potency [8] | Potency [2] | Potency [3] | Potency [5] | Potency [6]

CCOC(=O)CC(C)=O
inactive: Potency [8] | Potency [5] | outcome [7]
